Of roughly 6,500 targets only a part is listed; those with a hit were picked by preference. About 2% of all pairs of compound and target were hits.

Sequence of UniProt Q9UPN9 (Q9UPN9 whole entry, looked up): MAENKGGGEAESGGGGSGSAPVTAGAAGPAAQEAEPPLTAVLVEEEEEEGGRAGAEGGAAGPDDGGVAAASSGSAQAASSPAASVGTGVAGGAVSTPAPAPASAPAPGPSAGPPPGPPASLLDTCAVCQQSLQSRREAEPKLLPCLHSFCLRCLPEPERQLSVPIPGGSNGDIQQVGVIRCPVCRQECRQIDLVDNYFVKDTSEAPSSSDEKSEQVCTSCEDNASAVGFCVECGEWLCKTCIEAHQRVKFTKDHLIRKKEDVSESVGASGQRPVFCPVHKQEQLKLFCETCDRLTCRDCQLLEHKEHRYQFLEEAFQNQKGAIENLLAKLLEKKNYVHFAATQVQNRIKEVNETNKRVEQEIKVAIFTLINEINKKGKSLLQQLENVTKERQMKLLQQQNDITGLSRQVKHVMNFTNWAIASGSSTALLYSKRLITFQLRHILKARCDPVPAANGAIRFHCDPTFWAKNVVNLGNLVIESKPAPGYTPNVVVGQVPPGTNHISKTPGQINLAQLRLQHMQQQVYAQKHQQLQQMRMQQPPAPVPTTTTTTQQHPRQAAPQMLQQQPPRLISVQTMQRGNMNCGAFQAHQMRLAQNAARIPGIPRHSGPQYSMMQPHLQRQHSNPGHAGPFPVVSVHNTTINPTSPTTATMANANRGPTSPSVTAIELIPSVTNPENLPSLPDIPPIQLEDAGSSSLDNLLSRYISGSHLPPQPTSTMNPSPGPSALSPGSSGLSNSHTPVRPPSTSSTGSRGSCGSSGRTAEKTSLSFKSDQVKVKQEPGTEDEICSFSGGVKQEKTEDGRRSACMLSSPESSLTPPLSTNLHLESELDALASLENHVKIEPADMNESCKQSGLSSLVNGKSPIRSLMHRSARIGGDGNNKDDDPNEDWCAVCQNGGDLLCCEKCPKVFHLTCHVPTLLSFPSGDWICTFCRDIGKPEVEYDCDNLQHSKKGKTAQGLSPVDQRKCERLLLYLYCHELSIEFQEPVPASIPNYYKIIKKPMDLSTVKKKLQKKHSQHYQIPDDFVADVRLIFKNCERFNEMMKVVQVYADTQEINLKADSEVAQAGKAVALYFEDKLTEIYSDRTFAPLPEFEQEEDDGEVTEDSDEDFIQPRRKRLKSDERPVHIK
Sequence of UniProt Q9Y6K9 (Q9Y6K9 whole entry): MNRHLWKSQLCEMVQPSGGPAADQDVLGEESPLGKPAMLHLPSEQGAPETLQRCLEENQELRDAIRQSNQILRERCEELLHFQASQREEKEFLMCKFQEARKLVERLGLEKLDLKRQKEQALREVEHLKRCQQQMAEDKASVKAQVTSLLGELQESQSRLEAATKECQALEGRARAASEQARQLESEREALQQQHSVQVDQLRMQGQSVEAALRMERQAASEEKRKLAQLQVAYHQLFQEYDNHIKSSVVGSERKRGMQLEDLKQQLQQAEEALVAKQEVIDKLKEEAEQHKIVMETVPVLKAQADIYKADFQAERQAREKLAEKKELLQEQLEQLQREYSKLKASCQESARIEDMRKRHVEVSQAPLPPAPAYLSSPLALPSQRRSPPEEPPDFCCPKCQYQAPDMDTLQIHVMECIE
Sequence of UniProt Q9UM47 (Q9UM47 whole entry): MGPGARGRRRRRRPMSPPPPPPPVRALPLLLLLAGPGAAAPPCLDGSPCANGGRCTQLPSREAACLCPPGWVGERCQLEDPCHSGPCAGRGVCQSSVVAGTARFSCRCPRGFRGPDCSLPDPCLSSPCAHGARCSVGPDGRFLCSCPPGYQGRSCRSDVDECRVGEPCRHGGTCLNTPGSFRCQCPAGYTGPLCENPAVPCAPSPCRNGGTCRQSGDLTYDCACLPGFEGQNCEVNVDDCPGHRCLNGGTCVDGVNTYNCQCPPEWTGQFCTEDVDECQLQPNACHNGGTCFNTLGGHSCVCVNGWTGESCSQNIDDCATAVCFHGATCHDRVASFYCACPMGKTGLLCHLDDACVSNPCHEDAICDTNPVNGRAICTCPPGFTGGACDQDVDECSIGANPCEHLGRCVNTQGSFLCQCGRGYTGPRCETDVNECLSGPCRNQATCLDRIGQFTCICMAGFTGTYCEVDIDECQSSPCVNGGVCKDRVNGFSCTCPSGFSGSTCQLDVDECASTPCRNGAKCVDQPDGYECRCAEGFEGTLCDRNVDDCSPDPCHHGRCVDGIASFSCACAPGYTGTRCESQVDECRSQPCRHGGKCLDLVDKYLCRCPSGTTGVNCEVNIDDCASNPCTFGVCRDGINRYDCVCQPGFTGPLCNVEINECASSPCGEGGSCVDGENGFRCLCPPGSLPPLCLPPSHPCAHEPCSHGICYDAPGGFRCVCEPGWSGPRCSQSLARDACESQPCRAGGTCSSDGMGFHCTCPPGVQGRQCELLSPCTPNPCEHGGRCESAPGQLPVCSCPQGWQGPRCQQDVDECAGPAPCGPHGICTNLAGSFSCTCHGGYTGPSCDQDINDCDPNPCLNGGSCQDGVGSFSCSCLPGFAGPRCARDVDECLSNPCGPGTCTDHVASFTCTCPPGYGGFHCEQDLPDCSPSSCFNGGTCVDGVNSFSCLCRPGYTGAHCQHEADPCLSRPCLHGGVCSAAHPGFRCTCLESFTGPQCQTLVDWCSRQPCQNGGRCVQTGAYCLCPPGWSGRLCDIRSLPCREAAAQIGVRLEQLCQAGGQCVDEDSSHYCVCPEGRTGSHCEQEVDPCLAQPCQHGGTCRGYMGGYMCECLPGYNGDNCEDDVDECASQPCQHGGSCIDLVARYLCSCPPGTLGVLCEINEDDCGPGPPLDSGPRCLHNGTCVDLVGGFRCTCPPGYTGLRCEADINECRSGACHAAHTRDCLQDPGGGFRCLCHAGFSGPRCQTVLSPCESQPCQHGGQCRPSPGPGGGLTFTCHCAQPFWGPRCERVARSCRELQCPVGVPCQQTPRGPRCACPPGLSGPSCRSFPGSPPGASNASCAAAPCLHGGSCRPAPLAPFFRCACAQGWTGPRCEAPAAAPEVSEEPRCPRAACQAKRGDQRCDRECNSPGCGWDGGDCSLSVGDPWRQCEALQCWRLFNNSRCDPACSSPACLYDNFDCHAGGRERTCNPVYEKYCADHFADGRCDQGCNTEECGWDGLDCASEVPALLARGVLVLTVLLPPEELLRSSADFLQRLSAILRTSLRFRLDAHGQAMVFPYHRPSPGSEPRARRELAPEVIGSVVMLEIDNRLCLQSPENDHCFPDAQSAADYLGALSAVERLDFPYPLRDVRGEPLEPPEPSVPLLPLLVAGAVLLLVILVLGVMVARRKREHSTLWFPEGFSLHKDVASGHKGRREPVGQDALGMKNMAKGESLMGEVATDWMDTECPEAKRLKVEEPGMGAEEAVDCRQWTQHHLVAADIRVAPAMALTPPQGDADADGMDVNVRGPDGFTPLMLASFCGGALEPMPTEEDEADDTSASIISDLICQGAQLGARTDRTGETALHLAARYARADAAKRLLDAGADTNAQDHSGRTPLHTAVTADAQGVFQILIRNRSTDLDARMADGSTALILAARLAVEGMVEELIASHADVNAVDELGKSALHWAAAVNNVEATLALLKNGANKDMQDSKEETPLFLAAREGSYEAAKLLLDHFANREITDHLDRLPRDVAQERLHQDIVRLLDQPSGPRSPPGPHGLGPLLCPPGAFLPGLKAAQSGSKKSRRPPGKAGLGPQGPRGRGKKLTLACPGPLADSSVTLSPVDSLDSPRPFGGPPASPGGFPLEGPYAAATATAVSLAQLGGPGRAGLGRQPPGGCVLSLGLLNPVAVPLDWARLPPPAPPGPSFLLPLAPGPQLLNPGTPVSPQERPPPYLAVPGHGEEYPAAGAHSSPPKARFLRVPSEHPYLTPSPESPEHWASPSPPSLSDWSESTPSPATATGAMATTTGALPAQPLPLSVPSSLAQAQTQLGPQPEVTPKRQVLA
Sequence of UniProt Q9UBR2 (Q9UBR2 whole entry): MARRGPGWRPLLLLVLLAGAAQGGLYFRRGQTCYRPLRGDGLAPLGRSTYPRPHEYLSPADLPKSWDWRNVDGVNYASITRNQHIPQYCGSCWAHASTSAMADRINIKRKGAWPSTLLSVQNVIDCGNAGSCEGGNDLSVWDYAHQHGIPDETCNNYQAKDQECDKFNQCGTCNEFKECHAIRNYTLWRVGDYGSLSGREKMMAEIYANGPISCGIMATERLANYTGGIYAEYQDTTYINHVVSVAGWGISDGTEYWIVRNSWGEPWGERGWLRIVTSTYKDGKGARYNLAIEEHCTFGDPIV
Sequence of UniProt Q9BZE9 (Q9BZE9 whole entry, looked up): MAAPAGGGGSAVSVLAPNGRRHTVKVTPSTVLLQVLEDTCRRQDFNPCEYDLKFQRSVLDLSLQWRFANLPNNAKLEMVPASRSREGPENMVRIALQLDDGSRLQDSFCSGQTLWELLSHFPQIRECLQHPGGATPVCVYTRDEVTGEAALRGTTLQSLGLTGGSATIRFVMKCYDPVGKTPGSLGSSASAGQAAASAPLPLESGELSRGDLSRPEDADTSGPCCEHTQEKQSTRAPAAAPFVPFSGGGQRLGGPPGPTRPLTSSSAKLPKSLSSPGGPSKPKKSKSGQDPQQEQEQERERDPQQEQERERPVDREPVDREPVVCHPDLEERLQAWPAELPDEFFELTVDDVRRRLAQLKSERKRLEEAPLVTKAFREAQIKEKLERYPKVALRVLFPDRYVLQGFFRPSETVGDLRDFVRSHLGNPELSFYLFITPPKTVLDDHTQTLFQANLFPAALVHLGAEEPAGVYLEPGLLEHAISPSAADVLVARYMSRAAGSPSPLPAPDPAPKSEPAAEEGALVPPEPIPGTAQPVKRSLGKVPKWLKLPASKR
Sequence of UniProt Q9Y314 (Q9Y314 whole entry, looked up): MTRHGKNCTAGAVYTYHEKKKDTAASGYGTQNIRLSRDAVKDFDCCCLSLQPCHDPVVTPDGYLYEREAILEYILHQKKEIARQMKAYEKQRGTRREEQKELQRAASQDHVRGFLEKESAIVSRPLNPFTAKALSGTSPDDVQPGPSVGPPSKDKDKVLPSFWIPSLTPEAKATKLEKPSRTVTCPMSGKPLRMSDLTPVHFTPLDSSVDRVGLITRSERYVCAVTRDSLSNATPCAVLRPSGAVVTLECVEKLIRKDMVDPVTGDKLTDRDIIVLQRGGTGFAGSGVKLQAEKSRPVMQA

Compound in this test: COC(=O)C#Cc1ccccc1 [methyl 3-phenylpropiolate]
As to the kind of experiment: log2 ratio of iodoacetamide-alkyne labeling of the cysteine site, DMSO over compound (competition); higher = stronger covalent engagement of the cysteine by the compound, active = 1 or more. The following applies: 500 µM; treatment time 1 h; system: HEK293T cell lysate. The essentials:
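After 1 h at ambient temperature with vehicle or electrophile (500 µM), HEK293T lysate (2 mg/mL) was labelled for 1 h with iodoacetamide alkyne and clicked to sCIP-TMT reagents. Pooled samples were trypsin-digested overnight at 37 °C, streptavidin-enriched, acid-eluted and analysed by Orbitrap Eclipse LC-MS/MS with FAIMS, then quantified in FragPipe over three replicates with duplicate channels. A cysteine's log2 competition ratio is its mean control-channel over mean compound-channel reporter intensity. Cysteines quantified in only one replicate were not included.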
Take SPATA5L1 C78 (UniProt Q9BVQ7): the “log2 ratio of iodoacetamide-alkyne labeling” value (from here on “log2 ratio”) is 0.204 (inactive).

On to IKBKG C347 (UniProt Q9Y6K9), for which the “log2 ratio” value was 0.397 (inactive). As to UBE2O C598 (UniProt Q9C0C9), the “log2 ratio” value is 0.166 (inactive). In the case of RNF126 C229 (UniProt Q9BV68) it was -0.457 (inactive); in that of IARS2 C91 (UniProt Q9NSE4), 0.81 (inactive). As for FANCI C56 (UniProt Q9NVI1), the “log2 ratio” value is 0.281 (inactive). To TNKS1BP1 C1324 (UniProt Q9C0C2) belongs 1.18 (active); to NUDT5 C76 (UniProt Q9UKK9), 0.157 (inactive); to TRIM33 C153 (UniProt Q9UPN9), 0.274 (inactive).

HECTD1 C1368 (UniProt Q9ULT8): the “log2 ratio” value is 0.751 (inactive).

For RBM27 C776 (UniProt Q9P2N5), the “log2 ratio” value is 0.232 (inactive). In the case of ASPSCR1 C225 (UniProt Q9BZE9) it was 1.02 (active); in that of NAT10 C486 (UniProt Q9H0A0), 0.0616 (inactive). In the case of DAXX C338 (UniProt Q9UER7) it was 0.306 (inactive); in that of UniProt Q9BWW4_C80, 0.318 (inactive). In the case of UniProt Q9NVH0_C284 it was 0.123 (inactive); in that of NOSIP C185 (UniProt Q9Y314), 0.25 (inactive).

In the case of CTSZ C92 (UniProt Q9UBR2), the “log2 ratio” value was -0.349 (inactive). In the case of GPHN C26 (UniProt Q9NQX3) it was -0.0135 (inactive); in that of UniProt Q9HBK9_C32, 1.1 (active); in that of NOTCH3 C134 (UniProt Q9UM47), 1.63 (active). To PUS7L C142 (UniProt Q9H0K6) belongs -0.0378 (inactive).
